For eleven compounds, Potency results are on record in PubChem BioAssay (NCATS).

Records with an inconclusive call do not appear. The source made the active and inactive calls. The call rests on the fitted dose curve; in most records, active means well fitted inhibition curve with a large enough effect; inconclusive means small, poorly fitted or top-dose-only effect; inactive means flat fitted curve, though single readings scatter.

Assay in all cases: qHTS profiling for inhibitors of Plasmodium falciparum proliferation (AID 504749); further: nearly all actives have a fitted effect of over 60% in size
Common to all, as to conditions: P. falciparum in erythrocytes, SYBR Green DNA, 72 h; series mostly up to 12.8 µM

The subject of one test is 3D7. In short, it runs like this: (§1)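 Three-day growth assay of blood-stage parasites in erythrocytes (0.3% parasitemia, 2.5% hematocrit) at 37 C, 5% CO2, quantified by SYBR Green DNA staining after overnight detergent lysis.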
For the next test, the system named is AA1029. The procedure, abridged:
as §1

A further test has as its system AS120. The procedure, abridged:
as §1

In a further test the test system is CP191. The procedure, abridged: as §1
Another test relates to CP192. The procedure, abridged: as §1
The test system of a further test is CP194. The procedure, abridged:
as §1

Another test relates to CP217. In short, it runs like this: as §1
Another test relates to CP237. The procedure, abridged:
as §1

The next test has as its system CP252. The procedure, abridged:
as §1

The next test concerns CP256. In short, it runs like this:
as §1

For a further test, the system named is CP265. In short, it runs like this: as §1
In another test the test system is CP286. In short, it runs like this: as §1
Another test relates to CP291. The procedure, abridged:
as §1

The subject of another test is DIV30. The procedure, abridged:
as §1

The next test deals with ECU. In short, it runs like this: as §1
The next test relates to N140. In short, it runs like this: as §1
In a further test the test system is PAD. The procedure, abridged: as §1
The next test deals with PC26. The procedure, abridged:
as §1

Another test has as its system SC27B. The procedure, abridged: as §1
For another test, the system named is TAB109. In short, it runs like this:
as §1
Potency means the concentration at half of the fitted maximal effect.

`O=C1OC(CO)C(O)C(O)C1O` (stereo not drawn): the Potency result in the test with 3D7, with AA1029, in the test on AS120, in the test with CP191, with CP192 and with CP194 was “inactive” each time. Besides, the Potency result in the test with CP217, with CP237, in the test with CP252, in the test with CP256, with CP265 and in the test with CP286 was “inactive” throughout. Also, the Potency entry in the test on CP291, in the test on DIV30, in the test on ECU, with N140, in the test on PAD and in the test on PC26 was “inactive” each time. The Potency result in the test on SC27B and with TAB109 was “inactive” each time.

For the compound `CC(=O)OC1CCC2C3CCc4cc(O)ccc4C3CCC12C` (stereo not drawn), the Potency entry in the test with 3D7, in the test on AA1029, in the test on AS120, in the test on CP191, with CP192 and in the test on CP194 was “inactive” each time. Moreover, the Potency result in the test on CP217, with CP237, in the test with CP252, in the test with CP256, in the test with CP265 and with CP286 was “inactive” throughout. Further, the Potency entry with CP291, in the test on DIV30, in the test on ECU, in the test on N140, in the test with PAD and in the test with PC26 was “inactive” throughout. In addition, the Potency result with SC27B and with TAB109 was “inactive” in each case.

On to `OCC1OC([S-])[C@H](O)C(O)C1O.[Au+]` (stereo partly drawn), for which the Potency entry in the test with 3D7, in the test with AA1029, in the test on AS120, in the test with CP191, with CP192 and in the test on CP194 was “inactive” in each case. The Potency result with CP217, in the test with CP237, with CP252, with CP256, with CP265 and in the test with CP286 was “inactive” throughout. Besides, the Potency result with CP291, in the test with DIV30, in the test with ECU, with N140, with PAD and in the test with PC26 was “inactive” in each case. The Potency entry in the test on SC27B and with TAB109 was “inactive” throughout.

Turning to `NC(C(=O)O)[C@@H]1CC(Cl)=NO1` (stereo partly drawn), the Potency in the test with 3D7 was 1000 nM (active); in the test with AA1029, 1000 nM (active); in the test on AS120, 1780 nM (active); in the test on CP191, 2510 nM (active); with CP192 it was 3380 nM (active); in the test on CP194, 3380 nM (active). Further, the Potency in the test on CP217 was 1120 nM (active); with CP237, 1260 nM (active); in the test on CP252, 2820 nM (active); in the test with CP256 it was 2820 nM (active); in the test with CP265, 3160 nM (active); in the test on CP286, 794 nM (active). The Potency in the test on CP291 was 2130 nM (active); in the test on DIV30, 3380 nM (active); in the test with ECU it was 2240 nM (active); in the test on N140, 1260 nM (active); with PAD it was 708 nM (active); in the test with PC26, 1900 nM (active). In addition, the Potency with SC27B is 1410 nM (active); with TAB109, 1000 nM (active).

With `CC(=O)[C@]1(O)CCC2C3C=C(Cl)C4=CC(=O)C5CC5[C@@]4(C)C3CC[C@]21C` (stereo partly drawn), the Potency result with 3D7, with AA1029, in the test with AS120, in the test on CP191, in the test with CP192 and with CP194 was “inactive” in each case. In addition, the Potency result with CP217, in the test with CP237, in the test with CP252, in the test with CP256, in the test with CP265 and with CP286 was “inactive” in each case. In addition, the Potency result in the test with CP291, in the test on DIV30, in the test on ECU, with N140, in the test with PAD and in the test with PC26 was “inactive” in each case. In addition, the Potency result with SC27B and in the test on TAB109 was “inactive” each time.

Turning to `C/C1=C2N=C(/C=C3N=C(/C(C)=C4\[N-]C(C)(C5N=C1C(C)(CCC(=O)NCC(C)OP(=O)([O-])O[C@H]1C(O)C(n6cnc7cc(C)c(C)cc76)O[C@@H]1CO)C5CC(N)=O)C(C)(CC(N)=O)C4CCC(N)=O)C(C)(CC(N)=O)C\3CCC(N)=O)C(C)(C)C/2CCC(N)=O.[CH2-]C1OC(n2cnc3c(N)ncnc32)C(O)C1O.[Co]` (stereo partly drawn), the Potency result in the test with 3D7, with AA1029, with AS120, in the test with CP191, in the test with CP192 and in the test with CP194 was “inactive” in each case. For the same compound, the Potency result in the test with CP217, with CP237, in the test with CP252, with CP256, in the test with CP265 and in the test with CP286 was “inactive” in each case. Also, the Potency entry in the test on CP291, with DIV30, with ECU, in the test with N140, in the test with PAD and with PC26 was “inactive” each time. Also, the Potency entry with SC27B and with TAB109 was “inactive” each time.

Regarding `C[C@]1(c2ccccc2)OC(C(=O)O)=CC1=O`, the Potency entry with 3D7, with AA1029, with AS120, in the test with CP191, with CP192 and with CP194 was “inactive” in each case. Also, the Potency result with CP217, with CP237, in the test on CP252, in the test with CP256, with CP265 and with CP286 was “inactive” throughout. Besides, the Potency result in the test with CP291, with DIV30, in the test on ECU, in the test with N140, in the test on PAD and in the test with PC26 was “inactive” each time. The Potency result in the test with SC27B and in the test with TAB109 was “inactive” in each case.

On to `CCC(C)C(=O)OC1CCC=C2C=CC(C)C(CCC3CC(O)CC(=O)O3)[C@@H]21` (stereo partly drawn), for which the Potency result with 3D7, in the test with AA1029, in the test with AS120, in the test with CP191, in the test with CP192 and in the test on CP194 was “inactive” in each case. Besides, the Potency entry with CP217, in the test on CP237, in the test with CP252, in the test on CP256, with CP265 and in the test with CP286 was “inactive” each time. Further, the Potency result in the test on CP291, in the test with DIV30, with ECU, in the test on N140, in the test with PAD and with PC26 was “inactive” in each case. For the same compound, the Potency entry in the test with SC27B and with TAB109 was “inactive” each time.

As to `CO[C@]12C(COC(N)=O)C3=C(C(=O)C(C)=C(N)C3=O)N1CC1NC12` (stereo partly drawn), the Potency with AA1029 is 2000 nM (active); in the test with AS120, 562 nM (active); with CP191 it was 891 nM (active); in the test with CP217, 1780 nM (active); with CP252 it was 794 nM (active); in the test with CP256, 5010 nM (active). Further, the Potency is 501 nM (active) with CP286; 1410 nM (active) with ECU; 631 nM (active) in the test on N140; 631 nM (active) in the test with PAD; 1000 nM (active) with SC27B; 2240 nM (active) with TAB109. In the test with CP237, the Potency result is “inactive”.

Consider `CCCC(=O)O[C@]1(C(=O)CO)CCC2[C@@H]3CCC4=CC(=O)CC[C@]4(C)C3C(O)C[C@]21C` (stereo partly drawn), for which the Potency entry with 3D7, with AA1029, in the test with AS120, in the test on CP191, with CP192 and in the test on CP194 was “inactive” each time. For the same compound, the Potency entry with CP217, in the test on CP237, in the test on CP252, in the test with CP256, in the test on CP265 and with CP286 was “inactive” in each case. Further, the Potency entry in the test with CP291, in the test with DIV30, in the test on ECU, in the test on N140, in the test on PAD and in the test with PC26 was “inactive” each time. The Potency result in the test with SC27B and with TAB109 was “inactive” throughout.

As for `CC(C)C1CCC(C(=O)NC(Cc2ccccc2)C(=O)O)CC1` (stereo not drawn), the Potency entry in the test on 3D7, with AA1029, in the test with AS120, in the test on CP191, with CP192 and in the test on CP194 was “inactive” each time. The Potency entry in the test on CP217, in the test on CP237, in the test on CP252, with CP256, in the test with CP265 and in the test on CP286 was “inactive” each time. The Potency entry in the test with CP291, in the test with DIV30, in the test on ECU, with N140, with PAD and in the test with PC26 was “inactive” each time. For the same compound, the Potency entry with SC27B and in the test on TAB109 was “inactive” each time.
